Assay results from PubChem BioAssay (NCI).
Compounds without any hit were thinned out: in the full panel of roughly 83,000, 20% have a hit.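 A percent growth of 40 corresponds to 60% growth inhibition; 0 means no net growth; -100 means all cells died. Active threshold: below 10.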 Unmarked numbers belong to inactive results. Active and inactive are the calls of the source.

Tests used:
Assay in all cases: NCI-60 one-dose screen, 48 h (100 = growth as untreated, 0 = no growth, -100 = all killed)
Conditions in all cases: 10 µM unless noted
[1] = tested on: RPMI-8226 leukemia
[2] = tested on: OVCAR-8 ovarian
[3] = tested on: OVCAR-5 ovarian
[4] = tested on: OVCAR-4 ovarian
[5] = tested on: SK-OV-3 ovarian
[6] = tested on: IGROV1 ovarian
[7] = tested on: OVCAR-3 ovarian
[8] = tested on: HS 578T breast
[9] = tested on: NCI/ADR-RES ovarian
[10] = tested on: BT-549 breast
[11] = tested on: MDA-MB-435 melanoma
[12] = tested on: SW-620 colon
[13] = tested on: MCF7 breast
[14] = tested on: HCT-116 colon
[15] = tested on: HCC-2998 colon
[16] = tested on: KM12 colon
[17] = tested on: T-47D breast

| SMILES | growth [1] | growth [2] [%] | growth [3] [%] | growth [4] | growth [5] [%] | growth [6] [%] | growth [7] | growth [8] | growth [9] | growth [10] [%] | growth [11] | growth [12] | growth [13] | growth [14] | growth [15] | growth [16] [%] | growth [17] [%] |
| --- | --- | --- | --- | --- | --- | --- | --- | --- | --- | --- | --- | --- | --- | --- | --- | --- | --- |
| O=S(=O)(Nc1ccsc1-c1nc(-c2ccccc2)no1)c1cc(Cl)cc(Cl)c1 | 82.6% | 92.4 | 86.5 | 93.8% | 83.3 | 100 | 96.7% | 94.1% | 94% | 99.5 | 88.9% | 95.8% | 92.4% | 89.9% | 104% | 93.2 | – |
| CS(=O)(=O)c1ccc(-c2[nH]c3ccc(F)cc3c2/C=N/O)cc1 | 90.4% | 90.3 | 91.4 | 97.1% | 69.8 | 89.9 | 99.8% | 92.2% | 107% | 91 | 99.6% | 110% | 82.9% | 87.9% | 110% | 101 | – |
| C=C1c2c(C)nn(-c3ccc(O)cc3)c2N(C)C23C[C@@H]1C1(C)c4c(C)nn(-c5ccc(O)cc5)c4N(C)C(C)(C[C@H]12)C3 (stereo partly specified) | -1.11% (active) | 27.8 | 85.8 | 32.2% | 37.7 | 63.2 | 24.2% | 52.4% | 47.4% | 28.6 | 18.7% | 31.2% | 5.99% (active) | 8.9% (active) | 44.9% | 21.2 | – |
| NC(=O)CC1(O)C=C(Br)C(=O)C(Br)=C1 | -31.3% (active) | 95.9 | 70.2 | 34.7% | 99.1 | 82.2 | -9.94% (active) | – | – | 28.8 | 32.4% | -36.1% (active) | 25.6% | -61.9% (active) | 76.3% | 109 | – |
| CCN(CC)N=Nc1nn(C(=O)Nc2ccc(Cc3ccccc3)cc2)c2ccc(Cl)cc12 | 57.1% | 69.3 | 87.7 | 75.7% | 92.2 | 88 | 87.6% | 91.5% | 82.1% | 84.1 | 43% | 44.4% | 40.4% | 44% | 43.2% | 56.6 | – |
| COc1ccc(C2=NC(=O)NC2c2ccc(OC)cc2)cc1 (stereo unspecified) | 57.4% | 97.6 | 77.8 | 74.8% | 66.4 | 77.8 | 69% | – | 1.85% (active) | 90.6 | 9.83% (active) | 38.7% | 29.3% | 47% | – | 41.1 | 62.5 |
| c1ccc2c(c1)nc(-n1ccnc1)c1nc3ccccc3n12 | 77.9% | 30.4 | 82.4 | 68% | 21.5 | 52.5 | 78.1% | 70.3% | 49.2% | 45.5 | 76.1% | 65.7% | 62.5% | 52.5% | 76% | 64.9 | – |
| CN(C)c1ccc(-c2cc(-c3ccc(Nc4nc(Nc5ccccc5)nc(Nc5ccc(Cl)cc5)n4)cc3)nc(N)n2)cc1 | 34.1% | 51.3 | 36.6 | 49.6% | 85.4 | 39.2 | 49.5% | – | 15.5% | 51.4 | 49.2% | 67.9% | 19.1% | 7.76% (active) | -8.31% (active) | 36.6 | 29.3 |
| CS(=O)(=O)c1ccc(N/N=C/c2c(-c3ccc(S(C)(=O)=O)cc3)[nH]c3ccc(F)cc23)cc1 | -41.7% (active) | 26.1 | 75.1 | 40.2% | 54.6 | 35.4 | 41.7% | 5.71% (active) | 91.5% | 23.9 | 40.3% | 59.7% | 18.9% | 27.1% | 52.3% | 29.2 | – |
| CC(C)(C)CC(C)(C)Nc1c(-c2ccc(-c3ccccc3)cc2)nc2cnccn12 | 68.7% | 70.2 | 88.1 | -26.5% (active) | 76.3 | 66 | 90.2% | 95.5% | 97.7% | 95 | 82.7% | – | 82.3% | 59.8% | 93.7% | 79.9 | – |
